# Test results published in the supplement of paper PMC4466140.
# Tests used:
# Test in all cases: SPOT peptide array binding signal intensity (averaged, normalized) (arbitrary units (background-subtracted, floor 0; scale differs between SH3 domains)); higher = stronger binding of the SH3 domain to the peptide
# [1] = biological target: AgAbp1
# Procedure, shortened: (§1)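 Four yeast species supplied the SH3 domains, which were expressed as GST fusions in E. coli BL21(DE3) and purified on glutathione Sepharose. Incubation with cellulose membranes carrying synthetic 15-mer peptides, cysteines exchanged for serines, ran overnight at 4°C at 10 μg/ml in TBS-based blocking buffer. Binding signal is reported as normalized, background-subtracted spot intensity averaged over replicates, in arbitrary units not shared between domains.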
# [2] = biological target: AgBbc1
# Procedure, shortened: as §1
# [3] = biological target: AgBem1-D1
# Procedure, shortened: as §1
# [4] = biological target: AgBzz1-D1
# Procedure, shortened: as §1
# [5] = biological target: AgBzz1-D2
# Procedure, shortened: as §1
# [6] = biological target: AgCyk3
# Procedure, shortened: as §1
# [7] = biological target: AgFus1
# Procedure, shortened: as §1
# [8] = biological target: AgHof1
# Procedure, shortened: as §1
# [9] = biological target: AgHse1
# Procedure, shortened: as §1
# [10] = biological target: AgLsb1
# Procedure, shortened: as §1
# [11] = biological target: AgLsb4
# Procedure, shortened: as §1
# [12] = biological target: AgMyo5
# Procedure, shortened: as §1
# [13] = biological target: AgNbp2
# Procedure, shortened: as §1
# [14] = biological target: AgRvs167
# Procedure, shortened: as §1
# [15] = biological target: AgSho1
# Procedure, shortened: as §1
# [16] = biological target: AgSla1-D1-D2
# Procedure, shortened: as §1
# [17] = biological target: AgSla1-D3
# Procedure, shortened: as §1
# [18] = biological target: CaAbp1-D1
# Procedure, shortened: as §1
# [19] = biological target: CaAbp1-D2
# Procedure, shortened: as §1
# [20] = biological target: CaBbc1
# Procedure, shortened: as §1
# [21] = biological target: CaBem1-D1
# Procedure, shortened: as §1
# [22] = biological target: CaBzz1-D1
# Procedure, shortened: as §1
# [23] = biological target: CaBzz1-D2
# Procedure, shortened: as §1
# [24] = biological target: CaCyk3
# Procedure, shortened: as §1
# [25] = biological target: CaFus1
# Procedure, shortened: as §1
# [26] = biological target: CaHof1
# Procedure, shortened: as §1
# [27] = biological target: CaHse1
# Procedure, shortened: as §1
# [28] = biological target: CaLsb1
# Procedure, shortened: as §1
# [29] = biological target: CaLsb4
# Procedure, shortened: as §1
# [30] = biological target: CaMyo5
# Procedure, shortened: as §1
# [31] = biological target: CaNbp2
# Procedure, shortened: as §1
# [32] = biological target: CaRvs167
# Procedure, shortened: as §1
# [33] = biological target: CaRvs167-3
# Procedure, shortened: as §1
# [34] = biological target: CaSho1
# Procedure, shortened: as §1
# [35] = biological target: CaSla1-D1-D2
# Procedure, shortened: as §1
# [36] = biological target: CaSla1-D3
# Procedure, shortened: as §1
# [37] = biological target: ScAbp1
# Procedure, shortened: as §1
# [38] = biological target: ScBbc1
# Procedure, shortened: as §1
# [39] = biological target: ScBem1-D1
# Procedure, shortened: as §1
# [40] = biological target: ScBzz1-D1
# Procedure, shortened: as §1
# [41] = biological target: ScBzz1-D2
# Procedure, shortened: as §1
# [42] = biological target: ScCyk3
# Procedure, shortened: as §1
# [43] = biological target: ScFus1
# Procedure, shortened: as §1
# [44] = biological target: ScHof1
# Procedure, shortened: as §1
# [45] = biological target: ScHse1
# Procedure, shortened: as §1
# [46] = biological target: ScLsb1
# Procedure, shortened: as §1
# [47] = biological target: ScLsb2
# Procedure, shortened: as §1
# [48] = biological target: ScLsb3
# Procedure, shortened: as §1
# [49] = biological target: ScLsb4
# Procedure, shortened: as §1
# [50] = biological target: ScMyo3
# Procedure, shortened: as §1
# [51] = biological target: ScMyo5
# Procedure, shortened: as §1
# [52] = biological target: ScNbp2
# Procedure, shortened: as §1
# [53] = biological target: ScPex13
# Procedure, shortened: as §1
# [54] = biological target: ScRvs167
# Procedure, shortened: as §1
# [55] = biological target: ScSho1
# Procedure, shortened: as §1
# [56] = biological target: ScSla1-D1-D2
# Procedure, shortened: as §1
# [57] = biological target: ScSla1-D3
# Procedure, shortened: as §1
# [58] = biological target: SpAbp1-D1
# Procedure, shortened: as §1
# [59] = biological target: SpBbc1
# Procedure, shortened: as §1
# [60] = biological target: SpBzz1-D1
# Procedure, shortened: as §1
# [61] = biological target: SpBzz1-D2
# Procedure, shortened: as §1
# [62] = biological target: SpCyk3
# Procedure, shortened: as §1
# [63] = biological target: SpHof1
# Procedure, shortened: as §1
# [64] = biological target: SpHof1-2
# Procedure, shortened: as §1
# [65] = biological target: SpHof1-3
# Procedure, shortened: as §1
# [66] = biological target: SpHse1
# Procedure, shortened: as §1
# [67] = biological target: SpLsb1
# Procedure, shortened: as §1
# [68] = biological target: SpLsb4
# Procedure, shortened: as §1
# [69] = biological target: SpMyo1
# Procedure, shortened: as §1
# [70] = biological target: SpNbp2
# Procedure, shortened: as §1
# [71] = biological target: SpPex13
# Procedure, shortened: as §1
# [72] = biological target: SpRvs167
# Procedure, shortened: as §1
# [73] = biological target: SpSla1-D1-D2
# Procedure, shortened: as §1
# [74] = biological target: SpSla1-D3
# Procedure, shortened: as §1
binder,measurement,setting,value
FFRRSELYLPNSSKA,SPOT peptide array binding signal intensity,[1],2
same,SPOT peptide array binding signal intensity,[2],3.75
same,SPOT peptide array binding signal intensity,[3],31.5
same,SPOT peptide array binding signal intensity,[4],26.5
same,SPOT peptide array binding signal intensity,[5],22.5
same,SPOT peptide array binding signal intensity,[6],≤ 0
same,SPOT peptide array binding signal intensity,[7],162
same,SPOT peptide array binding signal intensity,[8],25
same,SPOT peptide array binding signal intensity,[9],1000
same,SPOT peptide array binding signal intensity,[10],1.75
same,SPOT peptide array binding signal intensity,[11],47.5
same,SPOT peptide array binding signal intensity,[12],7.25
same,SPOT peptide array binding signal intensity,[13],11
same,SPOT peptide array binding signal intensity,[14],1.67
same,SPOT peptide array binding signal intensity,[15],25
same,SPOT peptide array binding signal intensity,[16],122
same,SPOT peptide array binding signal intensity,[17],5.5
same,SPOT peptide array binding signal intensity,[18],70
same,SPOT peptide array binding signal intensity,[19],51.5
same,SPOT peptide array binding signal intensity,[20],0.25
same,SPOT peptide array binding signal intensity,[21],9
same,SPOT peptide array binding signal intensity,[22],95
same,SPOT peptide array binding signal intensity,[23],32.2
same,SPOT peptide array binding signal intensity,[24],≤ 0
same,SPOT peptide array binding signal intensity,[25],624
same,SPOT peptide array binding signal intensity,[26],≤ 0
same,SPOT peptide array binding signal intensity,[27],3
same,SPOT peptide array binding signal intensity,[28],0.5
same,SPOT peptide array binding signal intensity,[29],13
same,SPOT peptide array binding signal intensity,[30],14.2
same,SPOT peptide array binding signal intensity,[31],89
same,SPOT peptide array binding signal intensity,[32],4.5
same,SPOT peptide array binding signal intensity,[33],16.2
same,SPOT peptide array binding signal intensity,[34],318
same,SPOT peptide array binding signal intensity,[35],≤ 0
same,SPOT peptide array binding signal intensity,[36],≤ 0
same,SPOT peptide array binding signal intensity,[37],47
same,SPOT peptide array binding signal intensity,[38],≤ 0
same,SPOT peptide array binding signal intensity,[39],18
same,SPOT peptide array binding signal intensity,[40],11
same,SPOT peptide array binding signal intensity,[41],20
same,SPOT peptide array binding signal intensity,[42],24
same,SPOT peptide array binding signal intensity,[43],206
same,SPOT peptide array binding signal intensity,[44],1
same,SPOT peptide array binding signal intensity,[45],1290
same,SPOT peptide array binding signal intensity,[46],6.25
same,SPOT peptide array binding signal intensity,[47],2
same,SPOT peptide array binding signal intensity,[48],34.5
same,SPOT peptide array binding signal intensity,[49],8
same,SPOT peptide array binding signal intensity,[50],3.5
same,SPOT peptide array binding signal intensity,[51],8.5
same,SPOT peptide array binding signal intensity,[52],42.5
same,SPOT peptide array binding signal intensity,[53],≤ 0
same,SPOT peptide array binding signal intensity,[54],3.17
same,SPOT peptide array binding signal intensity,[55],201
same,SPOT peptide array binding signal intensity,[56],12
same,SPOT peptide array binding signal intensity,[57],0.5
same,SPOT peptide array binding signal intensity,[58],45
same,SPOT peptide array binding signal intensity,[59],≤ 0
same,SPOT peptide array binding signal intensity,[60],111
same,SPOT peptide array binding signal intensity,[61],≤ 0
same,SPOT peptide array binding signal intensity,[62],≤ 0
same,SPOT peptide array binding signal intensity,[63],65.2
same,SPOT peptide array binding signal intensity,[64],6.75
same,SPOT peptide array binding signal intensity,[65],455
same,SPOT peptide array binding signal intensity,[66],552
same,SPOT peptide array binding signal intensity,[67],0.75
same,SPOT peptide array binding signal intensity,[68],7
same,SPOT peptide array binding signal intensity,[69],9
same,SPOT peptide array binding signal intensity,[70],3
same,SPOT peptide array binding signal intensity,[71],10
same,SPOT peptide array binding signal intensity,[72],6.67
same,SPOT peptide array binding signal intensity,[73],≤ 0
same,SPOT peptide array binding signal intensity,[74],35
